# From PubChem BioAssay (EPA / NIEHS)
# Calls of active or inactive are those of the source. The calls were made as follows: active = hit-call score of the fitted dose curve at least 0.9, where 1 is the maximum; inactive = score below 0.9.
# Key:
# [1] = ATG_GLI_CIS: Attagene CIS-FACTORIAL HepG2 Assay for human Zinc Finger Protein GLI1 (AID 2282945); settings: HepG2, Attagene cis-factorial reporter mRNA, GLI element; actives raise or lower the signal
# How it was run: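 HepG2 cells transiently transfected with cis-promoter multiplexed reporter units report endogenous transcription factor activity. After 24 h chemical exposure, reporter mRNA was quantified by RT-PCR, 6-FAM labelling, HpaI digestion and capillary electrophoresis, with bidirectional fitting against DMSO.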
# [2] = molecular target: Bile acid receptor (Homo sapiens) (UniProt Q96RI1); assay: ATG_IR1_CIS: Attagene CIS-FACTORIAL HepG2 Assay for human Nuclear Receptor Subfamily 1 Group H Member 4 (NR1H4), IR1 submotif (AID 2282946); settings: IR1 reporter transcription, actives raise or lower the signal
# How it was run: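 Readout: reporter transcript levels by RT-PCR with fluorescent capillary electrophoresis, from HepG2 cells transiently transfected with multiplexed cis-regulated reporters and dosed 24 h. Gain- or loss-of-signal fitted versus DMSO negative control.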
# [3] = ATG_GRE_CIS: Attagene CIS-FACTORIAL HepG2 Assay for human Glucocorticoid Response Elements (GRE) (AID 2282947); settings: HepG2 GRE cis-reporter, Attagene multiplex mRNA; actives raise or lower the signal
# How it was run: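 HepG2, transient cis-reporter transfection, 24 h. Reporter mRNA: RT-PCR then CE, fluorescence. Fit both directions vs DMSO.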
# [4] = ATG_ISRE_CIS: Attagene CIS-FACTORIAL HepG2 Assay for human Interferon Regulatory Factor 1 (IRF1) binding to an Interferon-Stimulated Response Element (ISRE) (AID 2282948); settings: HepG2 ISRE cis-reporter (Attagene), mRNA transcription readout; actives raise or lower the signal
# How it was run: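 Endogenous transcription factor activity read as reporter transcript abundance via RT-PCR and capillary electrophoresis. HepG2 cells transiently transfected, 24 h chemical exposure. Gain or loss fitted against DMSO baseline.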
# [5] = ATG_M_32_CIS: Attagene CIS-FACTORIAL HepG2 Assay for M32 Transcription Factor (Internal Marker) (AID 2282949); settings: HepG2 Attagene cis-factorial M32 reporter, mRNA; actives raise or lower the signal;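 also: background control marker of the multiplexed CIS panel rather than a real target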
# How it was run: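 Transient MRTU transfection of HepG2; 24 h compound treatment; TriZol RNA, oligo(dT) RT, reporter PCR, 6-FAM primer extension, HpaI cut, CE. Gain/loss of signal vs DMSO.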
# [6] = ATG_M_06_CIS: Attagene CIS-FACTORIAL HepG2 Assay for M06 Transcription Factor (Internal Marker) (AID 2282950); settings: HepG2 Attagene CIS-FACTORIAL M06 internal marker reporter; actives raise or lower the signal
# How it was run: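 Fluorescence-labelled RT-PCR products from cis-promoter reporter units, cut with HpaI and resolved by capillary electrophoresis, give the signal. Cells are human HepG2, dosed for 24 h. Serves as background control, fitted relative to DMSO.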
# [7] = molecular target: Hepatocyte nuclear factor 6 (Homo sapiens) (UniProt Q9UBC0); assay: ATG_HNF6_CIS: Attagene CIS-FACTORIAL HepG2 Assay for human Hepatocyte Nuclear Factor 6 (HNF6) (AID 2282952); settings: HepG2 Attagene cis-factorial HNF6 reporter transcription; actives raise or lower the signal
# How it was run: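 Endogenous transcription factor activity in human HepG2 liver cells was captured through cis-regulated reporter constructs. After 24 h treatment, reporter mRNA was measured by RT-PCR with capillary electrophoresis, and activity was fitted in both directions relative to DMSO.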
# [8] = molecular target: Heat shock factor protein 1 (Homo sapiens) (UniProt Q00613); assay: ATG_HSE_CIS: Attagene CIS-FACTORIAL HepG2 Assay for human Heat Shock Transcription Factor 1 (HSE) (AID 2282953); settings: HepG2 HSE cis-reporter, Attagene RNA transcription; actives raise or lower the signal
# How it was run: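 After a 24 h incubation with test chemical, transfected HepG2 cells were harvested for RNA; reporter transcripts were measured by RT-PCR and capillary electrophoresis. Values reflect gain or loss of signal relative to DMSO.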
# [9] = ATG_MRE_CIS: Attagene CIS-FACTORIAL HepG2 Assay for human Metal Responsive Element (MRE) (AID 2282954); settings: HepG2 MRE cis-reporter transcription, Attagene multiplex; actives raise or lower the signal
# How it was run: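 Readout: capillary electrophoresis of 6-FAM-labelled, HpaI-digested RT-PCR reporter products. System: HepG2 cells carrying transient multiplexed cis reporters, dosed 24 h. Analysis: bidirectional fit, DMSO baseline.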
# [10] = molecular target: Hypoxia-inducible factor 1-alpha (Homo sapiens) (UniProt Q16665); assay: ATG_HIF1a_CIS: Attagene CIS-FACTORIAL HepG2 Assay for human Hypoxia Inducible Factor 1 (HIF1A) (AID 2282951); settings: HepG2 Attagene cis-factorial HIF1a reporter transcription; actives raise or lower the signal
# How it was run: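 Cis-element reporter constructs were transiently transfected into HepG2 cells, which were treated for 24 h; reporter RNA was reverse-transcribed, amplified, labelled and resolved by capillary electrophoresis.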
# Sequence of Bile acid receptor (Homo sapiens) (Q96RI1 whole entry, looked up): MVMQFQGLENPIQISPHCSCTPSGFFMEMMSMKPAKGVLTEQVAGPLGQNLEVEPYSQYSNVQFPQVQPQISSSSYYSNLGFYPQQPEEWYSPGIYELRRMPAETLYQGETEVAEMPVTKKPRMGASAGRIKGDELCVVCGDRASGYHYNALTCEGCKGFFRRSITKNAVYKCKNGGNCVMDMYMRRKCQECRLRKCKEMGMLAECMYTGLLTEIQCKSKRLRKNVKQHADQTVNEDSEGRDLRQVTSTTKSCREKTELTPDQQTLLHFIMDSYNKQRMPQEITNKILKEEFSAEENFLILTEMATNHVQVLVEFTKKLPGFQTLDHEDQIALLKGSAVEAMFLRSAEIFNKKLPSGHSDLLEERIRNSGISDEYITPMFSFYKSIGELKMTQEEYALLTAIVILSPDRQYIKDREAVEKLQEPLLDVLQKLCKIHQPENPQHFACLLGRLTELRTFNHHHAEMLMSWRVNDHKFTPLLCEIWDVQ
# Sequence of Hepatocyte nuclear factor 6 (Homo sapiens) (Q9UBC0 whole entry, looked up): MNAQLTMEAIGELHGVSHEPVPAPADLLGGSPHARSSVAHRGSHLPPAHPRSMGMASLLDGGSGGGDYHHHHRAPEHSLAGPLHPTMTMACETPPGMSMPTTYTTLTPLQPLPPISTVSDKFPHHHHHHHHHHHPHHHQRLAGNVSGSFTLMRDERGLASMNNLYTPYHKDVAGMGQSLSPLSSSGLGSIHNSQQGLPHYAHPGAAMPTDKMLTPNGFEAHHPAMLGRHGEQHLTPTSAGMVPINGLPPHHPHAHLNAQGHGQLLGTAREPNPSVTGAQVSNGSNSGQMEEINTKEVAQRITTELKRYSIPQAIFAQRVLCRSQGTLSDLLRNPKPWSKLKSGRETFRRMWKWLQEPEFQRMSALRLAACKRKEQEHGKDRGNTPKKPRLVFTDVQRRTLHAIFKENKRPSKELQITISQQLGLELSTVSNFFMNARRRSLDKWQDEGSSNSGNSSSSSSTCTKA
# Sequence of Hypoxia-inducible factor 1-alpha (Homo sapiens) (Q16665 whole entry, looked up): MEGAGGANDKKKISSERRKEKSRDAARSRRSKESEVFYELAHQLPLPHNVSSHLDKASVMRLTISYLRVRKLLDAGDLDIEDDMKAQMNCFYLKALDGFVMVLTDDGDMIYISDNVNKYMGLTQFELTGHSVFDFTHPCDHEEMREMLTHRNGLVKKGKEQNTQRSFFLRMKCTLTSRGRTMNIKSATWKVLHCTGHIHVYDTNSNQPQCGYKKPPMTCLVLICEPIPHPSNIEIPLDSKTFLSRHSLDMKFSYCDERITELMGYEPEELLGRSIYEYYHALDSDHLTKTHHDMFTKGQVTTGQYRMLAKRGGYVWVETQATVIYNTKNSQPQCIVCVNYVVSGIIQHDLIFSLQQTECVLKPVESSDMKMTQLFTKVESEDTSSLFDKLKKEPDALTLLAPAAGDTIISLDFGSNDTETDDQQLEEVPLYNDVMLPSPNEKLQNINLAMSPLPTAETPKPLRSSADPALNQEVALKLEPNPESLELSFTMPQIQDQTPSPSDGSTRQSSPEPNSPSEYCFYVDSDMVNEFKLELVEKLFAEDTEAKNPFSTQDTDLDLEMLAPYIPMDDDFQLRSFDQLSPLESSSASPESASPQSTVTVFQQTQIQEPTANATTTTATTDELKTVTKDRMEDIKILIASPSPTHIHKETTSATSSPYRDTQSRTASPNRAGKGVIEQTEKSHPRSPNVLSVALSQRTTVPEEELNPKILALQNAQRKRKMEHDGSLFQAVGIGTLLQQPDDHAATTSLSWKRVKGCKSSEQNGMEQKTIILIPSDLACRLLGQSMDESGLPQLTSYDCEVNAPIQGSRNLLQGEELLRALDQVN
# Sequence of Heat shock factor protein 1 (Homo sapiens) (Q00613 whole entry, looked up): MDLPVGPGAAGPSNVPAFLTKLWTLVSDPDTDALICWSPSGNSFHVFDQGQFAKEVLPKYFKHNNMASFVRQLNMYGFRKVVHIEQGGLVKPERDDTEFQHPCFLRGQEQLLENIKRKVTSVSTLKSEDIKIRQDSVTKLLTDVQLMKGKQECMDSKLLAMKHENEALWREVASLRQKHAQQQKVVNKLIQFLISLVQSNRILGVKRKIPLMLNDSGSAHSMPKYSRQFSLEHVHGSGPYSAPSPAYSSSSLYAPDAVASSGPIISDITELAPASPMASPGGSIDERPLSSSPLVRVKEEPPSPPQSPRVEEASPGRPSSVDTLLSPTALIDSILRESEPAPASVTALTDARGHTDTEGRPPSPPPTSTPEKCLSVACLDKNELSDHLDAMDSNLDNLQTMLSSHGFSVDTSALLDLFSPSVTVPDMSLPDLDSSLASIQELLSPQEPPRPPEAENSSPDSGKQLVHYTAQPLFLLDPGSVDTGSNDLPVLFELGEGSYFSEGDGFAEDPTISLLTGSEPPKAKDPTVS
SMILES,outcome [1],outcome [2],outcome [3],outcome [4],outcome [5],outcome [6],outcome [7],outcome [8],outcome [9],AC50 [2],outcome [10],AC50 [7],AC50 [8],AC50 [9],AC50 [4],AC50 [3],AC50 [10]
COC(=O)NC(=S)Nc1ccccc1NC(=S)NC(=O)OC,inactive,inactive,inactive,inactive,inactive,inactive,inactive,inactive,inactive,,,,,,,,
Nc1c(Cl)c(F)nc(OCC(=O)O)c1Cl,inactive,,inactive,inactive,inactive,inactive,inactive,inactive,inactive,,,,,,,,
CCCCC(O)(Cn1cncn1)c1ccc(Cl)cc1Cl (centres undefined),inactive,,inactive,inactive,inactive,inactive,,,,91.3 µM (active),inactive,88.4 µM (active),76.2 µM (active),61.5 µM (active),,,
COCC(=O)N(c1c(C)cccc1C)C(C)C(=O)OC (centres undefined),inactive,inactive,,inactive,inactive,inactive,inactive,inactive,inactive,,,,,,,,
Clc1cccc(C(Cl)(Cl)Cl)n1,inactive,inactive,,inactive,inactive,,inactive,inactive,inactive,,inactive,,,,,,
Cc1c(COC(=O)[C@@H]2[C@H](/C=C(\Cl)C(F)(F)F)C2(C)C)cccc1-c1ccccc1,inactive,inactive,,inactive,inactive,inactive,inactive,inactive,inactive,,,,,,,,
COc1cc(OC)nc(NC(=O)NS(=O)(=O)c2ncccc2OCC(F)(F)F)n1,inactive,inactive,inactive,inactive,inactive,inactive,inactive,inactive,inactive,,,,,,,,
CN=C=S,inactive,inactive,,inactive,inactive,inactive,inactive,inactive,,,inactive,,,26.1 µM (active),,,
CCOc1cc(C(C)(C)C)ccc1C1COC(c2c(F)cccc2F)=N1 (centres undefined),inactive,inactive,,inactive,inactive,inactive,inactive,inactive,,,inactive,,,5.07 µM (active),,,
CCNC(=O)NC(=O)C(C#N)=NOC,inactive,inactive,inactive,inactive,inactive,,inactive,inactive,inactive,,inactive,,,,,,
CNC(=O)Oc1cccc2ccccc12,inactive,inactive,,inactive,inactive,,inactive,inactive,,,,,,50 µM (active),,,
OC(c1ccc(Cl)cc1)(c1ccc(Cl)cc1)C(Cl)(Cl)Cl,inactive,inactive,inactive,inactive,inactive,,inactive,inactive,inactive,,,,,,,,
CC1(C)C(C=C(Cl)Cl)C1C(=O)OC(C#N)c1cccc(Oc2ccccc2)c1 (centres undefined),inactive,,inactive,inactive,inactive,inactive,inactive,inactive,,,,,,14.9 µM (active),,,
COP(=S)(OC)Oc1ccc([N+](=O)[O-])c(C)c1,inactive,inactive,inactive,inactive,inactive,inactive,inactive,inactive,,,,,,50 µM (active),,,
CC(C)C1(C)N=C(c2ncccc2C(=O)O)NC1=O (centres undefined),inactive,inactive,inactive,inactive,inactive,,inactive,inactive,inactive,,inactive,,,,,,
CO/N=C(/C1=NOCCO1)c1ccccc1Oc1ncnc(Oc2ccccc2Cl)c1F,inactive,inactive,inactive,,inactive,,inactive,,,,inactive,,17.8 µM (active),8.64 µM (active),4.82 µM (active),,
CCN(CC)C(=O)C(C)Oc1cccc2ccccc12 (centres undefined),inactive,inactive,,inactive,inactive,,inactive,inactive,,,,,,7.47 µM (active),,,

SMILES,outcome [1],outcome [2],outcome [3],outcome [4],outcome [5],outcome [6],outcome [7],outcome [8],outcome [9],AC50 [2],outcome [10],AC50 [7],AC50 [8],AC50 [9],AC50 [4],AC50 [3],AC50 [10]
CC(C)=CC1C(C(=O)OCc2coc(Cc3ccccc3)c2)C1(C)C (centres undefined),inactive,inactive,inactive,inactive,inactive,,inactive,inactive,,,,,,50 µM (active),,,
CC(C)N1C(=O)N(c2ccccc2)CSC1=NC(C)(C)C,inactive,,inactive,inactive,inactive,inactive,inactive,inactive,inactive,,,,,,,,
COCC(C)N(C(=O)CCl)c1c(C)csc1C (centres undefined),inactive,inactive,inactive,inactive,inactive,,inactive,inactive,inactive,,inactive,,,,,,
CC1(C)C(C(=O)OC(C#N)c2cccc(Oc3ccccc3)c2)C1(C)C (centres undefined),inactive,inactive,,inactive,inactive,inactive,inactive,inactive,,,,,,10.8 µM (active),,,
CCOP(=O)(OCC)Oc1nc(Cl)c(Cl)cc1Cl,inactive,,inactive,inactive,inactive,inactive,inactive,inactive,inactive,,inactive,,,,,,
O=P(O)(O)CCCl,inactive,inactive,,inactive,inactive,inactive,inactive,inactive,inactive,,inactive,,,,,,
CCCCOCN(C(=O)CCl)c1c(CC)cccc1CC,inactive,inactive,inactive,inactive,inactive,inactive,inactive,inactive,inactive,,,,,,,,
COc1ccc(-c2ccccc2)cc1NNC(=O)OC(C)C,inactive,inactive,,inactive,inactive,,inactive,,,,,,50 µM (active),22.7 µM (active),,13.2 µM (active),22.8 µM (active)
Cc1ccc(N=CN(C)C=Nc2ccc(C)cc2C)c(C)c1,inactive,,inactive,inactive,inactive,inactive,inactive,inactive,inactive,,,,,,,,
CS(=O)(=O)c1cc(C(F)(F)F)ccc1C(=O)c1cnoc1C1CC1,inactive,,inactive,inactive,inactive,inactive,inactive,inactive,inactive,,inactive,,,,,,
CS(=O)(=O)c1ccc(C(=O)C2C(=O)CCCC2=O)c([N+](=O)[O-])c1,inactive,inactive,inactive,inactive,inactive,,inactive,inactive,inactive,,,,,,,,
CCOc1nc(F)cc2nc(S(=O)(=O)Nc3c(Cl)cccc3Cl)nn12,inactive,inactive,inactive,inactive,inactive,,inactive,inactive,inactive,,inactive,,,,,,
O=C(O)c1c(Cl)ccc2cc(Cl)cnc12,inactive,inactive,inactive,inactive,inactive,inactive,inactive,inactive,inactive,,,,,,,,
O=c1n(Cl)c(=O)n(Cl)c(=O)n1Cl,inactive,,inactive,inactive,inactive,inactive,inactive,inactive,inactive,,inactive,,,,,,
CC(C)(C)C(=O)C(Oc1ccc(Cl)cc1)n1cncn1 (centres undefined),inactive,,inactive,inactive,inactive,inactive,inactive,inactive,inactive,,inactive,,,,,,
Cc1nc(N(C)C)nc(OC(=O)N(C)C)c1C,inactive,inactive,inactive,inactive,inactive,inactive,inactive,inactive,inactive,,inactive,,,,,,
